From ChEMBL document CHEMBL3988442, “University of Dundee, Small-Polar-MMV Screening Library” (2021)
For some assays here: Measured potencies and affinities stand elsewhere.

Key:
Parameters in all cases: scale not given: direction of the effect not stated beside the values
[1] = molecular target: Protein translocase subunit SecA (Escherichia coli (strain K12)) (UniProt P10408); experiment: Assay to Identify E. coli SecA ATPase Inhibitors; type: functional; conditions: 30 µM
[2] = molecular target: T1, Ubiquitin-activating enzyme e1, putative (Leishmania donovani (strain BPK282A1)) (UniProt E9BSI1); experiment: Leishmania donovani Ubiquitin Activating Enzyme (LdE1); type: functional; conditions: 30 µM
T1 sequence (whole entry): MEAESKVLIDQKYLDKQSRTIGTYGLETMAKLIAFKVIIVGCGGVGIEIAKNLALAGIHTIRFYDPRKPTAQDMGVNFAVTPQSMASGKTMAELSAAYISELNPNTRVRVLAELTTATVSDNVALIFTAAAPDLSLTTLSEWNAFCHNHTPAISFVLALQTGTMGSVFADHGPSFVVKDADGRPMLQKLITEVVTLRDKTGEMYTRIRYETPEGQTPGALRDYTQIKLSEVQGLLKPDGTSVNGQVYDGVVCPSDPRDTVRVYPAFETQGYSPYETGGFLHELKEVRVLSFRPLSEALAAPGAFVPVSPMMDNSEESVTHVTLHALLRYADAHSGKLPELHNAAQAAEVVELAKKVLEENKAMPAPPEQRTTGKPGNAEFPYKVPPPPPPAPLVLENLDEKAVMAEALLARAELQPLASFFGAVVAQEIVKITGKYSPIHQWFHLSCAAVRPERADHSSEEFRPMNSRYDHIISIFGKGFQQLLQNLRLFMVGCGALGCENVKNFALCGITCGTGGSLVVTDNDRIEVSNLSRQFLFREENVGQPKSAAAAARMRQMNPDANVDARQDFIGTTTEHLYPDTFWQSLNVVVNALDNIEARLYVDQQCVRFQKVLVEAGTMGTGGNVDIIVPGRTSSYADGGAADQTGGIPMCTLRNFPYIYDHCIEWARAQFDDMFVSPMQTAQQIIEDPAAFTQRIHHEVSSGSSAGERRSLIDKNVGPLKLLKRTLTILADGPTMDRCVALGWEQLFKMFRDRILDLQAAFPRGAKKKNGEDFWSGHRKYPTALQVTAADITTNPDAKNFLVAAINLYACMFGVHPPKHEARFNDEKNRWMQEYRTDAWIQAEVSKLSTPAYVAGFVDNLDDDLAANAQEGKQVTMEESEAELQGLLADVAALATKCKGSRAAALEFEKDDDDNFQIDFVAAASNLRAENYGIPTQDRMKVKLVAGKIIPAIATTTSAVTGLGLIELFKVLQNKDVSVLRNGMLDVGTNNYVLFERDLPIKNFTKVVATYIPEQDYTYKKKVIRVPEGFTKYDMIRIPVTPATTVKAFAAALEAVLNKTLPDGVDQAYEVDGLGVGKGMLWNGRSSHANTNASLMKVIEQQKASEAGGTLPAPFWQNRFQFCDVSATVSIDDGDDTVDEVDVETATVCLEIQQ

[3] = molecular target: Sialic acid-binding Ig-like lectin 9 (Homo sapiens) (UniProt Q9Y336); experiment: Hs-Siglec9 ALPHAscreen SOP 20170721; conditions: 10 µM
Chain of Sialic acid-binding Ig-like lectin 9 (Homo sapiens) (Q9Y336 whole entry): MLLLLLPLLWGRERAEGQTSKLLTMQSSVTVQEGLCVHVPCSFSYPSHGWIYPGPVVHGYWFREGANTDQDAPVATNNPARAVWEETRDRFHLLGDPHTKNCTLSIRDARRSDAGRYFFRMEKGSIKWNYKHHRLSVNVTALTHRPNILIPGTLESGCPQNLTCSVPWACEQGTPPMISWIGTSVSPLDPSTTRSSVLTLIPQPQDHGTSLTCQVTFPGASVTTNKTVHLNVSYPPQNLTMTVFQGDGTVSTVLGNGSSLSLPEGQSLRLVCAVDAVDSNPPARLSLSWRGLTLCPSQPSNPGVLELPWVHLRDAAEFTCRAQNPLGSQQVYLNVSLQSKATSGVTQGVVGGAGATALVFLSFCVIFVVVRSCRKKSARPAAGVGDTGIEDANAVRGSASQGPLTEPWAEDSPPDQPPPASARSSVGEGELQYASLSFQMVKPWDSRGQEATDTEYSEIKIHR

Trypanosoma cruzi = experiment: Trypanosoma cruzi phosphomannomutase and mannose-1-phosphate guanylyltransferase assay; type: functional; conditions: 10 µM
[4] = molecular target: T2, Arginase-2, mitochondrial (Homo sapiens) (UniProt P78540); experiment: in vitro enzyme assay to detect the production of urea directly proportional to the activity of Arginase II; type: functional; conditions: 33.3 µM; further: in the data most compounds retested in dose-response had high values
T2 sequence (whole entry): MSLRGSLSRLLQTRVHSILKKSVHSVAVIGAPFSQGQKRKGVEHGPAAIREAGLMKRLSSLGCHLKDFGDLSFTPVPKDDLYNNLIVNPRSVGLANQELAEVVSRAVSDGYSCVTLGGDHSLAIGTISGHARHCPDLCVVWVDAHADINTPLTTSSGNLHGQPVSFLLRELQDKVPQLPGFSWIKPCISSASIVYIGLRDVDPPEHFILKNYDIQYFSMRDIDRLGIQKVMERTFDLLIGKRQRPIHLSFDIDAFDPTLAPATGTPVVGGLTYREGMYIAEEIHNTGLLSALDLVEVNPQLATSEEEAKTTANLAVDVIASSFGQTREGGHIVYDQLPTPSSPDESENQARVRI

[5] = molecular target: T3, Proteasome subunit beta (Trypanosoma cruzi) (UniProt O96673); experiment: Trypanosoma cruzi proteasome chymotrypsin-like activity (TcProtChymo) assay.; further: in the data most compounds retested in dose-response had high values; type: functional; conditions: 9.37 µM
T3 sequence (whole entry): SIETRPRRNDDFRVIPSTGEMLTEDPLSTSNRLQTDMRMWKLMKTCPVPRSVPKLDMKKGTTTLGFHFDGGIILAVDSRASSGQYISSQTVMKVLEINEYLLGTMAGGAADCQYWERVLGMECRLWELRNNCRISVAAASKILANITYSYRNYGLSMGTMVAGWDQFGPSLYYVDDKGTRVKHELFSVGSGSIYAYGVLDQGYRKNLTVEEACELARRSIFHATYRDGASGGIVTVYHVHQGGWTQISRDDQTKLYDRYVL

Homo sapiens = species: Homo sapiens; experiment: To identify inhibition of the IFN signalling (Jak-Stat) pathway via expression of an eGFP reporter gene under the control of an IFN-stimulated response element (ISRE) containing MxA promoter.; type: functional; conditions: 30 µM
[6] = molecular target: T4, Tyrosyl-tRNA synthetase, putative (Trypanosoma cruzi (strain CL Brener)) (UniProt Q4DSP6); experiment: Trypanosoma cruzi tyrosyl tRNA synthetase (TcYRS) _High Tyrosine SOP; type: functional; conditions: 30 µM; further: in the data most compounds retested in dose-response had high values
T4 sequence (whole entry): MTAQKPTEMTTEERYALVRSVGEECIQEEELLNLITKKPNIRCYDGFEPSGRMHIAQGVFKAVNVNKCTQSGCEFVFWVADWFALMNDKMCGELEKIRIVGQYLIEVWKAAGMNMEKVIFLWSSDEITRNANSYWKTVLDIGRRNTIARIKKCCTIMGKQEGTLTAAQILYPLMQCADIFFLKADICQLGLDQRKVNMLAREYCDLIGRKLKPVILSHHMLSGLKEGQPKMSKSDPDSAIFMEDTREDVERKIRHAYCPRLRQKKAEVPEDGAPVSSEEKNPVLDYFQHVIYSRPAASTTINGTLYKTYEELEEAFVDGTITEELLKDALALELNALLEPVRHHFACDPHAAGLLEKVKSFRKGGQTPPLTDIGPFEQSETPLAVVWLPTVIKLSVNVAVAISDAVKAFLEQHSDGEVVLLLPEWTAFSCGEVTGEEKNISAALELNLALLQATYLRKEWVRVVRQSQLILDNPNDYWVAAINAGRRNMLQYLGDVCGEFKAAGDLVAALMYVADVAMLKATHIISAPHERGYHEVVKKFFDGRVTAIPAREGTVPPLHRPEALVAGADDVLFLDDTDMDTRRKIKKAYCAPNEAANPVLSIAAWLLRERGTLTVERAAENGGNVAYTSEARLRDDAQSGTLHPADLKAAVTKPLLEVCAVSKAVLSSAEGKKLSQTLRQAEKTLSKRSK

[7] = molecular target: T4, Tyrosyl-tRNA synthetase, putative (Trypanosoma cruzi (strain CL Brener)); experiment: Trypanosoma cruzi tyrosyl tRNA synthetase (TcYRS) SOP; type: functional; conditions: 30 µM
[8] = molecular target: Chromo domain-containing protein 1 (Saccharomyces cerevisiae (strain ATCC 204508 / S288c) (Baker's yeast)) (UniProt P32657); experiment: ScCHD-1 Enzyme Inhibition Assay; type: functional; conditions: 30 µM; further: in the data most compounds retested in dose-response had high values
Chain of Chromo domain-containing protein 1 (Saccharomyces cerevisiae (strain ATCC 204508 / S288c) (Baker's yeast)) (P32657 whole entry, the tested form may be a part): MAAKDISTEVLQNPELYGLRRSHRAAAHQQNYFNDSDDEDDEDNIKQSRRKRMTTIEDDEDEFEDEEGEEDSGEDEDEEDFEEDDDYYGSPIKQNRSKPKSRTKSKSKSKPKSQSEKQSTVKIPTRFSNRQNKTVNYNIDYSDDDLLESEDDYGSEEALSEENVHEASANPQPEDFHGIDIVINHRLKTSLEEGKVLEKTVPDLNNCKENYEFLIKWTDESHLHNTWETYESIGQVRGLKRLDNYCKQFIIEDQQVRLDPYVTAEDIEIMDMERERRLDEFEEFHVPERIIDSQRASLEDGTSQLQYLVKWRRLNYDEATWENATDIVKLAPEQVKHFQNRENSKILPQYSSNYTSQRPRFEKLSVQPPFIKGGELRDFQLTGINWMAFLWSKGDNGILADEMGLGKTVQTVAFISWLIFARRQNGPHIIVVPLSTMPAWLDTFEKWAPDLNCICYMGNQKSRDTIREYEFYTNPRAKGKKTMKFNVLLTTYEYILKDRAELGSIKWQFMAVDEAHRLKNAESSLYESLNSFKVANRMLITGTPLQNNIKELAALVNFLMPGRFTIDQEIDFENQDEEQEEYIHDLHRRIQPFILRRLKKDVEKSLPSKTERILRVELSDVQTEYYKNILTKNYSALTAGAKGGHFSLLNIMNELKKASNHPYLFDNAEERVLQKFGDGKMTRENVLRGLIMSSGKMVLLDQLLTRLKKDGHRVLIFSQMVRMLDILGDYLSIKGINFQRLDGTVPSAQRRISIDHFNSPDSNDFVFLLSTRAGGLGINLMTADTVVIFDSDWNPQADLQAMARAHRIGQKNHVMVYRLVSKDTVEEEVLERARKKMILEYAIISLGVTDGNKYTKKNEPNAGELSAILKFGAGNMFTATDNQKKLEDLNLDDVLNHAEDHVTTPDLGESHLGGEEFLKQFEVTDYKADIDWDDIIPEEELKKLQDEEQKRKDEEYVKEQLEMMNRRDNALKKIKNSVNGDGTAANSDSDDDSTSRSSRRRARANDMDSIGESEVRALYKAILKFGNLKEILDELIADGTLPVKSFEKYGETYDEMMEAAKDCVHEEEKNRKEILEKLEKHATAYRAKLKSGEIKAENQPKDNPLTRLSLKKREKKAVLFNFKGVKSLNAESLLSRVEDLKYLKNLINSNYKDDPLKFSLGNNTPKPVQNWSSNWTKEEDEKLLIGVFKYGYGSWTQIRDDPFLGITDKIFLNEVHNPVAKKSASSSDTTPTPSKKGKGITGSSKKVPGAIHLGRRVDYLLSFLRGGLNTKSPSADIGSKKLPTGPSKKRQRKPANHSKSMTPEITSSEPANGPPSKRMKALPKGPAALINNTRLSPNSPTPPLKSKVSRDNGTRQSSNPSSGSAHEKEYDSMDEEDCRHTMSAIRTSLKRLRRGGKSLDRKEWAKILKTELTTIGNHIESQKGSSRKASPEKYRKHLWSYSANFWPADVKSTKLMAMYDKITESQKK

Chain of Protein translocase subunit SecA (Escherichia coli (strain K12)) (P10408 whole entry): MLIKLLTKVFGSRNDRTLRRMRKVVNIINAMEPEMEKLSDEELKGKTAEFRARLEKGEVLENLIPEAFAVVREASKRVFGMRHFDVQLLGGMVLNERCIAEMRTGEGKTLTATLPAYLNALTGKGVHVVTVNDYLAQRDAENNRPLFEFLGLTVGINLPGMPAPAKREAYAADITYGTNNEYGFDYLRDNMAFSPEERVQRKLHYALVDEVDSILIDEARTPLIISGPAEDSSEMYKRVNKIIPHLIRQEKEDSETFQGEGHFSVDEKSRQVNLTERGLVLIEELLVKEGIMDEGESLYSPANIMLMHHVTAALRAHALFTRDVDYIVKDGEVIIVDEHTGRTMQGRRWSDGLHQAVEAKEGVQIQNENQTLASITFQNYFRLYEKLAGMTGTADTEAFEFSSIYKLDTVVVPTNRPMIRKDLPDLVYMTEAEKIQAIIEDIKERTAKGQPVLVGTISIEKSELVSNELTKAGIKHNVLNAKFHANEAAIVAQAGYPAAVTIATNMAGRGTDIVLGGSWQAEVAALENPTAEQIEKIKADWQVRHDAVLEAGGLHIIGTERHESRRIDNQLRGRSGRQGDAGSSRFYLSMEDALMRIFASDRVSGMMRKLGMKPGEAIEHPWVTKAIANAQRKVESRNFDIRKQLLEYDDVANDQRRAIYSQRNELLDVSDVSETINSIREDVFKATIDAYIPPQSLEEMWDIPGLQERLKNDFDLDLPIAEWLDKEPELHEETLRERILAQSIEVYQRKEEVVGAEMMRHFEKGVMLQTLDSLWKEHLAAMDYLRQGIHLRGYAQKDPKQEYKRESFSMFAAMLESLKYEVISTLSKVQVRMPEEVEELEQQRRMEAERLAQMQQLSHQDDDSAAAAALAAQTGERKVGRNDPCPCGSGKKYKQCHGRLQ

## O=C(CSC1CCc2ccccc2NC1=O)NCCc1ccco1 (stereo not given)
[1]
  Percent Effect: -1.93%
[2]
  Percent Effect: 18.9%
[3]
  Percent Effect: 2.64%
Trypanosoma cruzi
  Percent Effect: 3.98%
[4]
  Percent Effect: 11.5%
[5]
  Percent Effect: 18%
Homo sapiens
  Percent Effect: 16.5%
[6]
  Percent Effect: 3.72%
[7]
  Percent Effect: 17.1%
[8]
  Percent Effect: -0.493%

## Cc1cc(NC(=O)N(CC2CCOC2)C2CC2)no1 (stereo not given)
[1]
  Percent Effect: -2.1%
[2]
  Percent Effect: 13.3%
[3]
  Percent Effect: 6.54%
Trypanosoma cruzi
  Percent Effect: 1.21%
[4]
  Percent Effect: 2.22%
[5]
  Percent Effect: 6.7%
Homo sapiens
  Percent Effect: 21.8%
[6]
  Percent Effect: 5.79%
[7]
  Percent Effect: 12.8%
[8]
  Percent Effect: -7.01%

## O=C(CCSc1ccc(F)cc1)NS(=O)(=O)c1ccc2c(c1)OCCO2
[1]
  Percent Effect: -5.54%
[2]
  Percent Effect: -10.3%
[3]
  Percent Effect: -3.31%
Trypanosoma cruzi
  Percent Effect: 4.22%
[4]
  Percent Effect: -2.05%
[5]
  Percent Effect: 13.1%
Homo sapiens
  Percent Effect: 1.97%
[6]
  Percent Effect: -11%
[7]
  Percent Effect: -1.21%
[8]
  Percent Effect: -2.81%

## c1cc(-c2noc(CN3CCn4c(nnc4C4CC4)C3)n2)co1
[1]
  Percent Effect: -1.2%
[2]
  Percent Effect: 12.8%
[3]
  Percent Effect: 1.91%
Trypanosoma cruzi
  Percent Effect: 4.04%
[4]
  Percent Effect: 6.15%
[5]
  Percent Effect: 2.13%
Homo sapiens
  Percent Effect: 16.4%
[6]
  Percent Effect: 7.18%
[7]
  Percent Effect: 10.8%
[8]
  Percent Effect: 2.97%

## c1ccc(-c2nc(CN3CCc4c(ncn4C4CC4)C3)cs2)cc1
[1]
  Percent Effect: -0.517%
[2]
  Percent Effect: 5.2%
[3]
  Percent Effect: -12.1%
Trypanosoma cruzi
  Percent Effect: -0.933%
[4]
  Percent Effect: -7.99%
[5]
  Percent Effect: 16%
Homo sapiens
  Percent Effect: 28.5%
[6]
  Percent Effect: 12.8%
[7]
  Percent Effect: 18.8%
[8]
  Percent Effect: -8.68%
